According to the supplement of paper PMC10849652:
The full data set covers some 7,900 targets. This sample favours those with a hit. About 0.6% of all pairs of compound and target were hits. A number with no mark means an inactive call.

Assays:
Assay in all cases: log2 fold change, soluble protein after heating vs DMSO (PISA); higher = thermal stabilisation; K562 cells, 10 uM, 30 min; active = over 0.2 and 3.5 SD of the protein, either way, in both replicates (recomputed)
[1] = compound: CS(=O)(=O)c1ccc(-c2cnc(N)c(C(=O)Nc3ccccc3)n2)cc1
How it was run: (§1)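 K562 cells at 2×10^6 cells/mL were given 10 μM compound for 30 min. Aliquots then went through 3 min of heating across 48°C-58°C, were pooled, and were extracted in PBS with 0.5% NP-40 at 4°C, and the supernatant after 21,000xg for 90 min was quantified by TMTpro 16plex LC-MS/MS with channel sums equalised. Thermal stability relative to control samples, from duplicates, is given as log2 fold change.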

crizotinib = compound: C[C@@H](Oc1cc(-c2cnn(C3CCNCC3)c2)cnc1N)c1c(Cl)ccc(F)c1Cl [crizotinib]
How it was run: as §1

[2] = compound: C[C@@H]1COCCN1C2=NC(=NC(=C2)C3(CC3)S(=O)(=O)C)C4=C5C=CNC5=CC=C4
How it was run: as §1

[3] = compound: C[C@H](C1=CC=C(C=C1)C(=O)NC2=C3C=CNC3=NC=C2)N
How it was run: as §1

duvelisib = compound: C[C@H](Nc1ncnc2nc[nH]c12)c1cc2cccc(Cl)c2c(=O)n1-c1ccccc1 [duvelisib]
How it was run: as §1

gandotinib = compound: Cc1cc(Nc2cc(CN3CCOCC3)c3nc(C)c(Cc4ccc(Cl)cc4F)n3n2)n[nH]1 [gandotinib]
How it was run: as §1

tozasertib = compound: Cc1cc(Nc2cc(N3CCN(C)CC3)nc(Sc3ccc(NC(=O)C4CC4)cc3)n2)n[nH]1 [tozasertib]
How it was run: as §1

[4] = compound: Cc1cc(SCc2sc(-c3ccc(C(F)(F)F)cc3)nc2C)ccc1OCC(=O)O
How it was run: as §1

doramapimod = compound: Cc1ccc(-n2nc(C(C)(C)C)cc2NC(=O)Nc2ccc(OCCN3CCOCC3)c3ccccc23)cc1 [doramapimod]
How it was run: as §1

ispinesib = compound: Cc1ccc(C(=O)N(CCCN)[C@@H](c2nc3cc(Cl)ccc3c(=O)n2Cc2ccccc2)C(C)C)cc1 [ispinesib]
How it was run: as §1

bafetinib = compound: Cc1ccc(NC(=O)c2ccc(CN3CC[C@H](N(C)C)C3)c(C(F)(F)F)c2)cc1Nc1nccc(-c2cncnc2)n1 [bafetinib]
How it was run: as §1

[5] = compound: Cc1cccc(CC(=O)N2CCc3c2ccc(-c2cn(C)c4ncnc(N)c24)c3F)n1
How it was run: as §1

nilotinib = compound: Cc1cn(-c2cc(NC(=O)c3ccc(C)c(Nc4nccc(-c5cccnc5)n4)c3)cc(C(F)(F)F)c2)cn1 [nilotinib]
How it was run: as §1

[6] = compound: Cc1nc(Nc2n[nH]c3c2CN(C(=O)N[C@H](CN(C)C)c2ccccc2)C3(C)C)c2sccc2n1
How it was run: as §1

dasatinib = compound: Cc1nc(Nc2ncc(C(=O)Nc3c(C)cccc3Cl)s2)cc(N2CCN(CCO)CC2)n1 [dasatinib]
How it was run: as §1

[7] = compound: Cc1ncc(-c2ccnc(Nc3ccc(S(C)(=O)=O)cc3)n2)n1C(C)C
How it was run: as §1

[8] = compound: Cn1cc(-c2ccc3c(c2)CCN3C(=O)Cc2cccc(C(F)(F)F)c2)c2c(N)ncnc21
How it was run: as §1

[9] = compound: Cn1cc(-c2ccc3nnc(C(F)(F)c4ccc5ncccc5c4)n3n2)cn1
How it was run: as §1

tipifarnib = compound: Cn1cncc1[C@@](N)(c1ccc(Cl)cc1)c1ccc2c(c1)c(-c1cccc(Cl)c1)cc(=O)n2C [tipifarnib]
How it was run: as §1

mubritinib = compound: FC(F)(F)c1ccc(/C=C/c2nc(COc3ccc(CCCCn4ccnn4)cc3)co2)cc1 [mubritinib]
How it was run: as §1

Chain of UniProt Q9H082 (Q9H082 whole entry, looked up): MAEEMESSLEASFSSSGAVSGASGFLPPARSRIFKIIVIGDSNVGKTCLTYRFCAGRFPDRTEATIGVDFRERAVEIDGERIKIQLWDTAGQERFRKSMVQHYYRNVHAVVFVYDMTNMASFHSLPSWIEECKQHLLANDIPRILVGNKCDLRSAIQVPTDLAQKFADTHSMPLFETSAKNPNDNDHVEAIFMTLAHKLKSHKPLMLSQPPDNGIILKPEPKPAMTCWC
Chain of UniProt P06400 (P06400 whole entry, looked up): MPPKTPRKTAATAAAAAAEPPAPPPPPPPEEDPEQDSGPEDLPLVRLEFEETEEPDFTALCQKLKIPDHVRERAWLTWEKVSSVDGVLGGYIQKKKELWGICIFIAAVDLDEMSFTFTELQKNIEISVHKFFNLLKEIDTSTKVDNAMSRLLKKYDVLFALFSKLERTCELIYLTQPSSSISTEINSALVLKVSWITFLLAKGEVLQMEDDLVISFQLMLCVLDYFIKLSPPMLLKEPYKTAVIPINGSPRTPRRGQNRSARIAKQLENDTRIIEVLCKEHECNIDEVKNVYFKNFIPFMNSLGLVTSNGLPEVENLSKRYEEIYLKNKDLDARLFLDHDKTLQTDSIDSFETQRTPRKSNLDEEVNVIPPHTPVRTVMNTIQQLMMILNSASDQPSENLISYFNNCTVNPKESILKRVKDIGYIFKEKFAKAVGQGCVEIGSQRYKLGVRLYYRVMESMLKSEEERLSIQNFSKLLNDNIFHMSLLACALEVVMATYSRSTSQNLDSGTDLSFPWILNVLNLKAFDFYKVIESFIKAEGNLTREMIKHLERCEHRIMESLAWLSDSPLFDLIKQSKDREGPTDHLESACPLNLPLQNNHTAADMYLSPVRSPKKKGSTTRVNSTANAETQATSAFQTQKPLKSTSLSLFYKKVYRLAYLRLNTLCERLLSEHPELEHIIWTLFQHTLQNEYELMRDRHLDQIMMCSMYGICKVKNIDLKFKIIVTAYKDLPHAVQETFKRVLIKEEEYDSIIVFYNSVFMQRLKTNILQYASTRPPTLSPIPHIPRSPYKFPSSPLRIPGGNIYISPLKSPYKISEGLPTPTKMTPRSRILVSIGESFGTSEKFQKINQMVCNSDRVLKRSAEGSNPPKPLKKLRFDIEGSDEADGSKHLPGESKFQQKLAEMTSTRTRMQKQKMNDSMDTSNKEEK
Chain of UniProt Q8NBN7 (Q8NBN7 whole entry, looked up): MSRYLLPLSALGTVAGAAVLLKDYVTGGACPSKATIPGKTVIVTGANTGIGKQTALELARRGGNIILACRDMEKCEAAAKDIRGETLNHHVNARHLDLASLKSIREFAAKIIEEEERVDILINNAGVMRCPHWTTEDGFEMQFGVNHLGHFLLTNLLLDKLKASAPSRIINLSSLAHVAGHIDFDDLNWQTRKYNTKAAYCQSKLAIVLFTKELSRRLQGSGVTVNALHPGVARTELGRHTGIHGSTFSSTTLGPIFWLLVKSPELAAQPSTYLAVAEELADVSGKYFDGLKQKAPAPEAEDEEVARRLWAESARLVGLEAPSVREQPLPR
Chain of UniProt O94979 (O94979 whole entry, looked up): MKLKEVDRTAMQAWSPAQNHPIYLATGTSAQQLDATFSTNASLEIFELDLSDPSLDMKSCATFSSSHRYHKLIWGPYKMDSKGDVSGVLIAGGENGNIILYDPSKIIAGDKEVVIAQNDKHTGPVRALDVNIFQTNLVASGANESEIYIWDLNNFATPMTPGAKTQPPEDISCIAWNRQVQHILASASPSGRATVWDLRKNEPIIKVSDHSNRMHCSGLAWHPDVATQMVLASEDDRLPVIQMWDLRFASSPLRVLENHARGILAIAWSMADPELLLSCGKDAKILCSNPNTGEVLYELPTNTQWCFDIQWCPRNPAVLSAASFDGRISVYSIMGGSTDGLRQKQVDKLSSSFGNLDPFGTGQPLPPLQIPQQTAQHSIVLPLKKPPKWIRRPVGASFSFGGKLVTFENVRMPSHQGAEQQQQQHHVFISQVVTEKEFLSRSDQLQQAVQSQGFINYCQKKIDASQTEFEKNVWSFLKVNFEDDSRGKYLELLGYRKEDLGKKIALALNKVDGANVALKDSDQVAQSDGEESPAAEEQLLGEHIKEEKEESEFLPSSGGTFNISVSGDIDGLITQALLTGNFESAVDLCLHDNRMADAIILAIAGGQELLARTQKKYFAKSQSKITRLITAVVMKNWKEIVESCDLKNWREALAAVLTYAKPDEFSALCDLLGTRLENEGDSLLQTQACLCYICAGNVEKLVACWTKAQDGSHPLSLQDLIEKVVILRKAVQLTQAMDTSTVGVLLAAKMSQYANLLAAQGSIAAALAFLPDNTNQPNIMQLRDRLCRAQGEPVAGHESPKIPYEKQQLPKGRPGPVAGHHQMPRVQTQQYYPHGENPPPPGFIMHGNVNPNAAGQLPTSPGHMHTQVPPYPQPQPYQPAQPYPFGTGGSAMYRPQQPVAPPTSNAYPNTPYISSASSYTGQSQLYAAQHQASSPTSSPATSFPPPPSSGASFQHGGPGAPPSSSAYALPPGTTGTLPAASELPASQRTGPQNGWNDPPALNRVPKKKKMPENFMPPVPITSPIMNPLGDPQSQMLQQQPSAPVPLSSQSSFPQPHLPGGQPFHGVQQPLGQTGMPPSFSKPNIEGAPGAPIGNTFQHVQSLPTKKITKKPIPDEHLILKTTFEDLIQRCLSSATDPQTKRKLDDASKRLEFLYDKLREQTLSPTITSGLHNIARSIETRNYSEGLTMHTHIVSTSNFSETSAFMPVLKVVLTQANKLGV
Chain of UniProt Q53H47 (Q53H47 whole entry, looked up): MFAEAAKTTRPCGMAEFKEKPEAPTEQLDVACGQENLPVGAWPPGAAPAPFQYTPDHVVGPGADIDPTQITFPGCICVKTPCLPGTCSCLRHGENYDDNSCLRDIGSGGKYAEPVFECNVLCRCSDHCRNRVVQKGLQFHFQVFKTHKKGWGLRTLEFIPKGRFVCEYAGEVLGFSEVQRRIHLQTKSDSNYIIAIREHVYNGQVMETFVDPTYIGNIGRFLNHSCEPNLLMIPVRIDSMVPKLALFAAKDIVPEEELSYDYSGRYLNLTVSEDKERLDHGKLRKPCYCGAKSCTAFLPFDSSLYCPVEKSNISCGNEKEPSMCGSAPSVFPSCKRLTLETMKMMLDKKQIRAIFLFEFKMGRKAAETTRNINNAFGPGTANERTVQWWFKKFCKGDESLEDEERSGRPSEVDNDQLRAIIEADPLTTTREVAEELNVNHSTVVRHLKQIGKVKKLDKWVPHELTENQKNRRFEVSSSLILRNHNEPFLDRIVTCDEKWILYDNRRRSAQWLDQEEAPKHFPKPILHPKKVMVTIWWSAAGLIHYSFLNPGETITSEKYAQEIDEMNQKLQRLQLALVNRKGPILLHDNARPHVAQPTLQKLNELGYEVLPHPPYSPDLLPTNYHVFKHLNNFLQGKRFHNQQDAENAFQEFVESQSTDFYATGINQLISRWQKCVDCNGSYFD
Chain of UniProt Q99719 (Q99719 whole entry, looked up): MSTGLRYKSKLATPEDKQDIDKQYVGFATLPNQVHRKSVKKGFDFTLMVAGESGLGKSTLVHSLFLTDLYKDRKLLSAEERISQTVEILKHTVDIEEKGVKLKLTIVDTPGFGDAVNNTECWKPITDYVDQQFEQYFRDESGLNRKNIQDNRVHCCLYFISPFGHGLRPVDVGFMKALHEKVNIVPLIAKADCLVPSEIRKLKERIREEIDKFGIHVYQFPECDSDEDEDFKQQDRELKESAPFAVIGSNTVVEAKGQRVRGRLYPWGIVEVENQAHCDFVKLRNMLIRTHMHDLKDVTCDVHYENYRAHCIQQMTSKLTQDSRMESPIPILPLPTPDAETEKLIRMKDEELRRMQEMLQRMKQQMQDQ
Chain of UniProt Q6NT16 (Q6NT16 whole entry, looked up): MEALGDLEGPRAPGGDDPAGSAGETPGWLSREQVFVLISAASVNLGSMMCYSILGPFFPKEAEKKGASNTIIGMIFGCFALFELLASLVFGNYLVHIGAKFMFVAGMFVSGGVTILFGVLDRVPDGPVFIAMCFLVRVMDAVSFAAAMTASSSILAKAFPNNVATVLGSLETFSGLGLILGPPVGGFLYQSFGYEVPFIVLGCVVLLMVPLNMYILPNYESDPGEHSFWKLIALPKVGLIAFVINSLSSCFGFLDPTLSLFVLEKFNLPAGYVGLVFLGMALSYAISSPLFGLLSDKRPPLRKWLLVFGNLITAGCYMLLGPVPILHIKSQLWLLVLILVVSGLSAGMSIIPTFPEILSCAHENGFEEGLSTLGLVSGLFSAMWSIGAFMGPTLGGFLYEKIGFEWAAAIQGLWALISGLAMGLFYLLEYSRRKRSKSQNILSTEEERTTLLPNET
Chain of UniProt Q8TC12 (Q8TC12 whole entry, looked up): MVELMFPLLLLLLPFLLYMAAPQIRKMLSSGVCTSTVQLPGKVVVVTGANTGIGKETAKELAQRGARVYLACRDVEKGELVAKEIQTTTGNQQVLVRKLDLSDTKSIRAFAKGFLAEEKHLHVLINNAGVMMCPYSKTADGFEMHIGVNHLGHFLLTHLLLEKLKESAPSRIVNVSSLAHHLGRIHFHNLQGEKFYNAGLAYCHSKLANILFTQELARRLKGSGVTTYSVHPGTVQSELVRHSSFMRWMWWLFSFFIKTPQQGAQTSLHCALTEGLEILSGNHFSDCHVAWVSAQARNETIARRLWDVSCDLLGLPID
Chain of UniProt Q96ER3 (Q96ER3 whole entry, looked up): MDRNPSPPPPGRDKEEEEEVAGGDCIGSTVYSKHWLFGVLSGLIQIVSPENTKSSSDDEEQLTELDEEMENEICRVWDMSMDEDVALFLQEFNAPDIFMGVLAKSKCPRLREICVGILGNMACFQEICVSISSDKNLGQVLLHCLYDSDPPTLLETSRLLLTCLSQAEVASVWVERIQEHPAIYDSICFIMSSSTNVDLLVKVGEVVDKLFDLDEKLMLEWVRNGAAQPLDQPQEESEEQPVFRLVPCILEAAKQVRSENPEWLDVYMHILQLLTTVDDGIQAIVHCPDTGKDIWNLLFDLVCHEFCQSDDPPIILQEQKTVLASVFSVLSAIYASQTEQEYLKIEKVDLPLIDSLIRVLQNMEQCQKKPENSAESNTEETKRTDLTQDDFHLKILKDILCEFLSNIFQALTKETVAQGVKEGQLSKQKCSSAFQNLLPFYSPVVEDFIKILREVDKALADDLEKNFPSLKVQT

| Target | log2 fold change [1] | log2 fold change (crizotinib) | log2 fold change [2] | log2 fold change [3] | log2 fold change (duvelisib) | log2 fold change (gandotinib) | log2 fold change (tozasertib) | log2 fold change [4] | log2 fold change (doramapimod) | log2 fold change (ispinesib) | log2 fold change (bafetinib) | log2 fold change [5] | log2 fold change (nilotinib) | log2 fold change [6] | log2 fold change (dasatinib) | log2 fold change [7] | log2 fold change [8] | log2 fold change [9] | log2 fold change (tipifarnib) | log2 fold change (mubritinib) |
| --- | --- | --- | --- | --- | --- | --- | --- | --- | --- | --- | --- | --- | --- | --- | --- | --- | --- | --- | --- | --- |
| RNASET2 (UniProt O00584) | 0.033 | -0.35 (active) | 0.027 | 0.08 | 0.045 | 0.01 | -0.011 | -0.037 | -0.013 | -0.149 | -0.261 (active) | -0.006 | 0.016 | -0.002 | -0.031 | -0.034 | -0.065 | 0.027 | 0.067 | 0.021 |
| SEC31A (UniProt O94979) | 0.045 | -0.011 | 0.007 | 0.084 | 0.004 | -0.158 | 0.049 | 0.064 | 0 | 0.034 | 0.011 | 0.019 | -0.11 | -0.042 | -0.134 | 0.054 | -0.031 | -0.057 | -0.065 | 0.079 |
| RPS2 (UniProt P15880) | -0.045 | 0.043 | -0.369 | 0.286 | -0.162 | 0.202 | -0.007 | 0.007 | 0.131 | -0.162 | 0.284 | 0 | 0 | 0.198 | 0.13 | -0.035 | -0.216 | -0.105 | 0.077 | -0.095 |
| SLC18B1 (UniProt Q6NT16) | 0.027 | -0.404 (active) | 0.06 | -0.034 | 0.047 | 0.092 | -0.097 | -0.07 | -0.002 | -0.193 | -0.071 | 0 | -0.024 | 0.04 | 0.063 | -0.016 | 0.034 | 0.198 | -0.029 | -0.018 |
| RB1 (UniProt P06400) | 0.041 | -0.112 | 0.117 | -0.07 | 0.033 | -0.168 | -0.001 | -0.024 | 0.022 | -0.002 | 0.006 | 0.01 | 0.015 | -0.378 (active) | 0.011 | -0.716 (active) | 0.082 | 0.011 | 0.004 | 0.046 |
| RABGGTA (UniProt Q92696) | -0.035 | -0.076 | 0.046 | -0.058 | 0.045 | -0.004 | -0.036 | -0.008 | 0.017 | 0.026 | -0.019 | 0.027 | 0.033 | -0.088 | 0.076 | -0.076 | 0.089 | -0.015 | 0.08 | 0.002 |
| SCCPDH (UniProt Q8NBX0) | 0.074 | 0.333 | 0.058 | -0.093 | 0.068 | 0.313 | -0.018 | 0.124 | 0.007 | 0.081 | 0.161 | -0.046 | 0.189 | 0.019 | 0.008 | 0.174 | 0.273 | -0.074 | 0.419 (active) | 0.104 |
| RSL1D1 (UniProt O76021) | -0.146 | 0.037 | -0.33 | 0.456 | -0.169 | 0.146 | 0.066 | -0.037 | 0.312 | 0.251 | 0.288 | -0.027 | 0.117 | 0.109 | 0.239 | 0.264 | -0.427 | -0.18 | 0.15 | -0.244 |
| RAB33B (UniProt Q9H082) | 0.007 | 0.106 | 0.064 | -0.037 | 0.058 | -0.095 | -0.032 | -0.038 | -0.021 | -0.065 | -0.01 | 0.012 | 0.01 | 0.018 | -0.058 | 0.022 | 0 | 0.151 | 0.024 | -0.01 |
| RDH13 (UniProt Q8NBN7) | 0.04 | -0.231 | 0.161 | -0.019 | 0.082 | -0.08 | -0.101 | 0.029 | -0.037 | -0.322 (active) | -0.068 | -0.03 | 0.011 | -0.044 | -0.131 | 0.019 | 0.027 | 0.016 | 0.022 | -0.032 |
| RIOK3 (UniProt O14730) | -0.004 | -0.031 | 0.029 | -0.026 | 0.034 | 0.086 | -0.033 | -0.011 | -0.019 | -0.004 | -0.004 | -0.02 | -0.017 | 0.06 | 0.053 | -0.01 | 0.018 | -0.005 | 0.002 | 0.017 |
| SEPTIN5 (UniProt Q99719) | 0.004 | 0.017 | 0.036 | -0.036 | 0.002 | -0.023 | -0.008 | -0.017 | -0.017 | 0.027 | -0.017 | 0.021 | -0.011 | 0.002 | -0.048 | -0.006 | 0.051 | 0.025 | -0.024 | 0.007 |
| RHOA (UniProt P61586) | 0.028 | 0.098 | -0.317 | -0.101 | -0.066 | 0.022 | -0.024 | -0.035 | -0.082 | 0.219 | -0.149 | -0.051 | 0.154 | 0.001 | 0.001 | 0.014 | 0.04 | 0.012 | 0 | 0.029 |
| SAAL1 (UniProt Q96ER3) | 0.013 | -0.129 | 0.047 | 0.008 | 0.036 | 0.022 | -0.044 | 0.019 | -0.006 | -0.049 | -0.102 | 0.047 | -0.042 | 0.161 | -0.101 | 0.246 | -0.06 | 0 | -0.053 | 0.109 |
| SETMAR (UniProt Q53H47) | 0.077 | 0.036 | -0.028 | 0.134 | -0.004 | -0.129 | -0.061 | 0.003 | 0.024 | 0.164 | 0 | -0.07 | -0.104 | 0.117 | -0.013 | 0.163 | 0.028 | 0.127 | 0.054 | 0.04 |
| RDH11 (UniProt Q8TC12) | 0.164 | -0.303 | 0.082 | 0.116 | 0.11 | 0.115 | -0.029 | 0.425 (active) | 0.098 | -0.365 | -0.119 | -0.048 | 0.099 | -0.112 | -0.079 | -0.03 | 0.015 | -0.022 | 0.059 | -0.033 |
